D1 ag: Allosteric Agonists of the Human D1 Dopamine Receptor: qHTS; D(1A) dopamine receptor (Homo sapiens), P21728; HEK293 T-REx D1 cells, calcium flux, agonist mode; activation, % at 2 µM; 1% of 360,000 active; AID 504660, 2011; in the data active means activation above about 30%; further: 0% is about no effect
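Agonism was scored from calcium flux recorded over 180 s (1 read/s) after pintool compound addition, following a 10-cycle baseline. Cells were inducible force-coupled HEK293 TREx D1, plated overnight at 30 C and loaded with no-wash calcium dye.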
D3 ag: qHTS of D3 Dopamine Receptor Agonist: qHTS | D(3) dopamine receptor (Homo sapiens), P35462 | D3R DiscoveRx beta-arrestin cells, luminescence, 90 min | max activation, % | 0.58% of 410,000 active | AID 652048, 2013; in the data active means max activation above about 30%; further: 0% is about no effect
Target sequence (P35462 whole entry, looked up): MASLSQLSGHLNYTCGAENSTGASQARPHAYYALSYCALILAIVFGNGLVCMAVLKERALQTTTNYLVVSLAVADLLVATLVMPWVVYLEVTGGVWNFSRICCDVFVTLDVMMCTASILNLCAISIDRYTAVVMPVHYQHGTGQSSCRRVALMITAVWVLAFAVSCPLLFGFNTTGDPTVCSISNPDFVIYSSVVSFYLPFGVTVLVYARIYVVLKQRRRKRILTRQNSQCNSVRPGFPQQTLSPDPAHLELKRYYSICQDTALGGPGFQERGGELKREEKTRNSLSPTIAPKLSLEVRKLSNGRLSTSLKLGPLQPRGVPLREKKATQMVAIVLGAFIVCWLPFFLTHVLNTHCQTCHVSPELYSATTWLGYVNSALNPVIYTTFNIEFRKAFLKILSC
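Agonist-mode cell screen: cells plated at 1500/well and incubated overnight at 37 °C, then exposed to library compounds for 90 min at 37 °C. Detection reagent was added for 30–60 min at room temperature, and luminescence was read.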
D1 potentiator: Potentiators of Human D1 Dopamine Receptor: qHTS; HEK293 TREx D1 cells, calcium flux, dopamine EC20 potentiation; potentiation, % at 10 µM; D(1A) dopamine receptor (Homo sapiens), P21728; 0.036% of 360,000 active; in the data active means potentiation above about 30%; further: 0% is about no effect
DRD3 antagonist: qHTS of D3 Dopamine Receptor Antagonist: qHTS. D(3) dopamine receptor (Homo sapiens), P35462. D3R cells, DiscoveRx beta-arrestin luminescence, antagonist mode; hits give low values. max response, negative = inhibition, %. 2.5% of 360,000 active. AID 652054, 2013; in the data active means max response below about -50%; inconclusive means no clear call, values can overlap the other calls; further: on the % scale 0 is the no-effect control and ±100 the full control effect
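Cells plated overnight at 1500 cells/well, then exposed to library compounds with dopamine controls for 90 minutes at 37 degrees C. DiscoveRx reagent added for 30–60 minutes at room temperature; luminescence read, quantitative HTS format.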
D1 antagonist: Antagonist of Human D 1 Dopamine Receptor: qHTS; HEK293 TREx D1 cells, calcium flux, dopamine EC80; hits give low values; 3.2% of 360,000 active; activity change, negative = inhibition, % at 10 µM; D(1A) dopamine receptor (Homo sapiens), P21728; in the data active means activity change below about -30%; further: on the % scale 0 is the no-effect control and ±100 the full control effect
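Using tetracycline-induced force-coupled D1 Hek293 cells and a calcium dye, signals were followed for 180 s after compound, then for 180 s after EC80 dopamine, to detect inhibitors.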
* marks the source's active call; other numbers are inactive results; ? = inconclusive; nt = no result given. Compounds with a hit are over-represented: about 6% of the library has one in this group of screens.

SMILES | D1 ag | D3 ag | D1 potentiator | DRD3 antagonist | D1 antagonist
CCCc1nc2ccccc2c(C(=O)OCC(=O)NC2CC2)c1CC | nt | 2.9 | nt | 30.7 | nt
COc1ccc(CN2C(=O)N(c3ccc(C)cc3)C(=O)C2CC(=O)Nc2ccccc2)cc1OC (configuration not stated) | -0.7 | -8.2 | 4.9 | nt | 6.1
Cc1ccc(CNC(=O)C2CCC(CNS(=O)(=O)c3ccc(C)cc3)CC2)cc1 (configuration not stated) | 5.1 | -2.0 | 0.1 | nt | 0.0
O=[N+]([O-])c1ccc(Sc2ccccn2)nc1 | 1.6 | 1.8 | 5.7 | -1.6 | -67.6*
O=C(COc1ccccc1)N1CCN(c2ccccc2)CC1 | 3.5 | 2.4 | -2.7 | 1.3 | -34.6*
O=c1oc2ccccc2n1CCCOc1ccccc1Cl | 6.2 | -11.1 | -3.0 | nt | -1.9
CCC(CO)[n+]1c(C)cc(/C=C2\Sc3ccccc3N2Cc2ccccc2)cc1C (configuration not stated) | 28.6 | 6.8 | -7.9 | 11.5 | -76.4*
COc1ccc(N2CCN(C(=O)COc3ccccc3C#N)CC2)cc1 | -1.2 | 7.3 | -1.4 | nt | 14.0
CCC(=O)N1CCCc2cc(S(=O)(=O)N3CCC(C(=O)NC4CCCCC4)CC3)ccc21 | 2.1 | -14.2 | 4.2 | nt | 3.9
CCCCCn1c(=O)c(F)cn(Cc2ccc(OC)c([N+](=O)[O-])c2)c1=O | 1.4 | -1.2 | -0.6 | -2.1 | 7.9
CN1CCc2c(c3ccccc3n2C)C1 | 2.3 | -2.9 | -4.8 | -72.9* | 25.9
Cc1ccc(CCNC(=O)CN(c2ccc(C)cc2)S(=O)(=O)c2c(C)noc2C)cc1 | 1.3 | 6.7 | -0.5 | 10.7 | -1.4
O=C(CCCN1CCN(c2ccccn2)CC1)c1ccc(F)cc1 | -0.7 | -17.0 | -7.2 | 0.0 | -73.9*
CCOC(=O)Cn1c(COc2ccccc2OC)[n+](C)c2ccccc21 | nt | -6.3 | nt | -7.4 | nt
CCc1ccc(NC(=O)C(Cc2ccccc2)NS(=O)(=O)c2ccc3c(c2)c(=O)n(C)c(=O)n3C)cc1 (configuration not stated) | 4.1 | -8.1 | -0.2 | nt | 0.8
O=C(Nc1cc(-c2ccc(Cl)cc2)no1)c1ccc(F)cc1 | 0.2 | -14.8 | -1.9 | nt | -5.5
CCC(=O)N(CCc1ccccc1)Cc1cc2cccc(C)c2[nH]c1=O | 4.8 | 6.7 | 0.6 | -15.5 | -43.2*
Cn1cc(C(=O)N/N=C/c2ccc(Br)c([N+](=O)[O-])c2)c2ccccc21 | -0.3 | -20.8 | -3.7 | -67.1* | -2.4
Clc1ccccc1CSC1=NCCCN1 | 6.1 | 0.1 | -3.8 | -11.2 | 1.1
O=C(Nc1nc2c(s1)CCCC2)c1cc(-c2ccccc2)nc2ccccc12 | 31.9* | -8.0 | 5.0 | -81.0* | 9.5
CC(C)CC1Nc2ncnc(N3CCOCC3)c2N(Cc2ccc(Cl)cc2)C1=O (configuration not stated) | nt | 1.7 | nt | -24.4 | nt
COCCn1c(N)c(C(=O)NS(=O)(=O)c2ccc(C)cc2)c(=O)[nH]c1=O | 7.3 | 1.9 | 1.1 | 3.3 | -31.8*
Cc1cc(Cl)c(S(=O)(=O)N2CCCCCC2)cc1OCC(=O)NC1CCCCC1 | 6.4 | 0.0 | -0.7 | 31.2 | -0.4
CCc1ccc(C(=O)c2cn(CC(=O)Nc3cc(OC)ccc3OC)c3nc(C)ccc3c2=O)cc1 | 6.5 | -11.5 | -2.2 | nt | -49.0*
O=C(Nc1ccccc1)C1=C[C@@H](c2coc3ccccc3c2=O)C[C@@H](OCc2ccc(CO)cc2)O1 | -3.2 | -7.9 | -4.3 | 0.0 | -36.6*
SMILES | D1 ag | D3 ag | D1 potentiator | DRD3 antagonist | D1 antagonist
O=C(NCc1cccnc1)c1ccc2sc([C@@H]3O[C@H](CO)[C@H](O)[C@H](O)[C@H]3O)nc2c1 | nt | -5.3 | nt | -55.1* | nt
FC(F)(F)c1cnc(NNC(=S)Nc2ccccc2)c(Cl)c1 | nt | -17.3 | nt | -91.7* | nt
CC(C)c1ccc(N(C(=O)c2snc(C(N)=O)c2N)C(C(=O)NCC2CCCO2)c2ccc(N(C)C)cc2)cc1 (configuration not stated) | 57.0* | 7.5 | 2.6 | 20.8 | 48.1
Cc1ccc[n+](CC(=O)Nc2cc(C(F)(F)F)ccc2Cl)c1 | 2.3 | -36.3 | -2.6 | -78.8* | 3.1
Cc1cc([N+](=O)[O-])ccc1NC(=S)NC(=O)Cc1ccccc1 | 5.8 | -18.1 | -0.9 | -60.5* | 10.1
O=C1Nc2ccc(Cl)cc2C(=O)C1(F)c1ccccc1 (configuration not stated) | 1.0 | 36.6* | 0.0 | 18.3 | 1.8
O=C(NCCO)C(=O)Nc1c2c(nn1-c1ccc(F)cc1)CSC2 | 0.6 | -15.3 | -1.8 | nt | nt
O=c1c2ccccc2sn1-c1cccc(Cl)c1 | nt | -6.2 | nt | ? | nt
COc1ccc(OCC(O)CN2CCN(c3ncccn3)CC2)cc1 (configuration not stated) | 1.9 | 31.0* | 5.2 | ? | 2.2
Cc1c(OCC(=O)N[C@@H](Cc2ccccc2)C(=O)O)ccc2c1oc(=O)c1ccccc12 | 2.8 | 31.0* | 0.1 | 9.3 | -8.4
CCN(CC)C(=O)[C@H]1C[C@H](CC(=O)NCCC2=CCCCC2)C(=O)N2CCc3c([nH]c4cc(CCC(=O)N(C)C)ccc34)[C@]12C | nt | 9.2 | nt | 20.3 | nt
COc1ccc(OCC(=O)NCCNC(=O)c2cccnc2)cc1 | 3.0 | 1.9 | nt | -10.4 | -31.9*
O=C(Nc1nc(-c2ccc(-c3ccccc3)cc2)cs1)c1cc([N+](=O)[O-])ccc1N1CCOCC1 | -0.2 | -3.1 | -7.5 | -11.4 | -36.2*
CCOC(=O)c1cc(NC(=O)N(CC)CC)c(C)nc1C | 1.9 | 9.2 | -0.9 | 10.4 | 10.2
ONC(=Nc1cccc(C(F)(F)F)c1)c1cccnc1 | 1.0 | -2.5 | -1.3 | -63.1* | -5.5
Cc1ccc(OCC(=O)NCCCNC(=O)c2ccc(C)nc2)cc1 | 0.0 | -0.3 | 0.9 | 6.2 | 7.0
O=c1oc(CCCO)cc2ccc(C#Cc3ccsc3)cc12 | 4.4 | 27.1 | -3.0 | 58.9 | nt
CC(=O)C1=C(c2ccc(Cl)cc2)N(C(C)=O)n2c(nnc2C2CCCCC2)S1 | 1.4 | -1.2 | -1.8 | nt | nt
O=[N+]([O-])c1cc(Br)cc(/C=N/n2cnnc2)c1O | 6.3 | -10.6 | 1.2 | ? | 4.5
CCc1cccc(NC(=O)C2CCCN(c3ncnc4onc(-c5ccc(F)cc5)c34)C2)c1 (configuration not stated) | 1.6 | 0.6 | 3.0 | nt | 5.3
Cc1cccc(NC(=O)c2cc3c(=O)n(Cc4ccco4)ccc3nc2C)c1 | -0.4 | -1.1 | 2.0 | nt | -26.0
Cc1nc2sccn2c(=O)c1CCN1CCC(=C(c2ccc(F)cc2)c2ccc(F)cc2)CC1 | 0.1 | -88.1 | -5.5 | -93.2* | 18.1
Cc1ccc2cc(CCNC(=O)c3cccs3)c(=O)[nH]c2c1C | -2.9 | 6.1 | -4.3 | -19.3 | -30.6*
OCC(O)CS (configuration not stated) | nt | -13.5 | nt | nt | nt
CCCS(=O)(=O)N1CCN(C(=O)COc2ccc(-c3ccccc3)cc2)CC1 | 4.9 | 0.9 | -5.8 | 2.3 | -2.3
Nc1nc2c(s1)CC(c1ccccc1)CC2 (configuration not stated) | 5.2 | -3.4 | -2.9 | -10.0 | -30.3*
Cc1cccc(Cn2cnc3c(cnn3-c3ccc(Cl)cc3)c2=O)c1 | 0.5 | 2.7 | 0.7 | nt | -1.5
CC(C)Oc1ccc(CNC(=O)Cn2c(=O)c3cccn3c3cccnc32)cc1 | 0.7 | 1.5 | -16.3 | 9.6 | -81.4*
CCN1CCN(C(C(=O)NC2CCCC2)c2ccc(Cl)cc2)CC1 (configuration not stated) | 0.7 | -0.2 | -3.5 | 0.0 | -37.5*
